Laboratory results as given in PubChem BioAssay AID1004 (SRMLSC, 2008).
A number with no mark means an inactive call.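 Rule for the calls: active = viability at 10 µM of 29.74% or lower, 3 SD below the compound median; inactive = the rest.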

Assay: viability of HCT116 lacking mutant beta-catenin – cell-based, DP diverse set, validation, pilot screen (AID 1004)
Details: HCT116 (mutant beta-catenin deleted) viability, CellTiter-Glo, 60 h; at 10 µM; stronger effect = lower value

| SMILES | viability |
| --- | --- |
| O=C1CCC(N2C(=O)c3ccccc3C2=O)C(=O)N1 (stereo unspecified) | 96.1% |
| CN(C)c1ccc(/C=C2\C(=O)Nc3ccccc32)cc1 | 80.2% |
| O=C1OC2(c3ccc(O)cc3Oc3cc(O)ccc32)c2ccccc21 | 96.5% |
| C=C(C)C1CC=C(C)C(O)C1 (stereo unspecified) | 94.9% |
| c1ccc2nc3ccccc3cc2c1 | 100% |
| CCN(CC)C(=S)SSC(=S)N(CC)CC | 76.5% |
| CC1(C)CCC[C@@](C)([C@H]2CC[C@]3(C)[C@@H]2[C@H](O)C[C@@H]2[C@@]4(C)CC[C@H](O)C(C)(C)[C@@H]4[C@@H](O)C[C@]23C)O1 | 97.9% |
| C[C@H]1c2cccc(O)c2C(O)=C2C(=O)[C@]3(O)C(O)=C(C(N)=O)C(=O)[C@@H](N(C)C)[C@@H]3[C@@H](O)[C@@H]21 | 107% |
| NC(=O)c1cccc(N)c1 | 108% |
| Cn1cnc2c(NCc3ccccc3)nc(NCCO)nc21 | 103% |
| C[C@H](CS)C(=O)N1CCC[C@H]1C(=O)O | 93.8% |
| Nc1ccn([C@H]2CC[C@@H](CO)O2)c(=O)n1 | 102% |
| O=C(O)c1ccccc1O | 103% |
| O=C(O)c1cc([N+](=O)[O-])ccc1NCCCc1ccccc1 | 99.6% |
| COc1ccc2c(c1)c(CC(=O)O)c(C)n2C(=O)c1ccc(Cl)cc1 | 101% |
| C[C@@]12C=Cc3occc3C1CC[C@@]13C[C@@H](CCC12)[C@@](O)(CO)C3 (stereo partly specified) | 94.3% |
